These results are taken from PubChem BioAssay AID463173 (ICCB-Longwood Screening Facility, Harvard Medical School, 2010).

The campaign covered roughly 52,000 compounds. About 1,700 (3.3%) were called active. The sample as a whole holds a higher share of actives than the screen did. Unmarked numbers belong to inactive results. No stated cut-off is given here; in the data, active means survival mostly below about 52% (no sharp cut-off); inactive means mostly above about 56%.

This assay deals with Wild type. Briefly: growth inhibition of S. aureus wild type versus tarO mutant, primary screen, teichoic acid synthesis inhibitors, RN4220, OD600 (AID 463173). To be noted: S. aureus RN4220 wild type/DeltatarO growth, OD600, 18 h, active compounds read low, screened at 18.75 µg/mL (by protocol).
Take `COc1cc(C(=O)OCn2c(=O)oc3ccccc32)cc(OC)c1OC`: the survival was 101%.
With `O=C(NCc1ccccc1Cl)c1cc(=O)[nH]c2ccc(S(=O)(=O)N3CCCCC3)cc12` the figure was 83%.
In the case of `COc1ccc(OCC(=O)N(Cc2cccs2)c2ccc(OC)cc2)cc1`, the survival is 85%.
In the case of `Cc1ccc(C)c(N2CCN(C(=O)c3cc(C)nc4c3c(C)nn4-c3cccc(F)c3)CC2)c1`, the survival is 0% (active).
As to `COc1ccccc1C(=O)Nc1ccc(-c2nc3ccccc3s2)c(C)c1`, the survival is 82%.
As to `COc1cccc(CNC(=O)c2ccc3c(c2)N(Cc2ccc(F)cc2Cl)C(=O)c2ccccc2S3)c1`, the survival is 19%.
Turning to `CCC(Oc1ccc(F)cc1)C(=O)Nc1cc(-c2ccc(C)cc2)no1` (stereo not given), the survival is 64%.
For `COCCNC(=O)c1ccc2c(=O)n(CCc3ccccc3)c(SCC(=O)CC(=O)OC)nc2c1` the value was 78%; for `CC(=O)Nc1c(C)nn(-c2ccccc2)c1N1CCC(C(=O)Nc2ccc(C)cc2Cl)CC1`, 71%; for `CCOc1ccc(-n2c(-c3ccc(Br)cc3)cc3c2CC(C)(C)CC3=O)cc1`, 8% (active).
Turning to `COc1cccc(NC(=O)N(Cc2c[nH]c3ccccc23)C2CCCCC2)c1`, the survival was 71%.
With `COc1cccc(-c2nc(CS(=O)(=O)CC(=O)NCCc3ccc(Cl)cc3)c(C)o2)c1` the figure was 78%; with `COc1ccc(S(=O)(=O)NCCc2cn3ccsc3n2)cc1`, 82%; with `COC(=O)c1sc2nc(C)cc(C)c2c1N`, 103%.
For the molecule `Cc1ccc(CCNC(=O)c2ccc(CSCc3ccc(C)cc3)o2)cc1`, the survival is 65%.
With `CCc1ccc(C(=O)c2cn(CC(=O)Nc3cccc(OC)c3)c3ccc(OC)cc3c2=O)cc1` the figure was 77%.
Consider `CCN(CC)C(=O)CSc1nc2cc3c(cc2c(=O)n1CCCCCC(=O)NCc1ccc(OC)cc1)OCO3`, for which the survival was -3% (active).
As for `Nc1cccc(-c2cn3ccsc3n2)c1`, the survival was 55%.
Regarding `O=C(NCC(c1cccnc1)N1CCN(Cc2ccccc2)CC1)C(=O)Nc1cccc(F)c1` (stereo not given), the survival is 114%.
In the case of `Cc1ccc(C(NC(=O)Cc2cccs2)C(=O)Nc2ccc(C(C)C)cc2)cc1` (stereo not given), the survival is 82%.
`CS(=O)(=O)NCC(c1ccco1)N1CCN(c2ccccc2)CC1` (stereo not given): the survival is 83%.
In the case of `CC(NC(=O)c1cc(-c2ccc(Cl)cc2)on1)c1ccccc1` (stereo not given), the survival is 140%.
On to `O=C(c1ccccc1)C(C(=O)N1CCCCC1)n1ccccc1=O` (stereo not given), for which the survival is 113%.
For `CCOc1ccc(S(=O)(=O)NCC(c2ccc(N(C)C)cc2)N2CCc3ccccc32)cc1` (stereo not given) the value was 22%; for `CCOc1ccc(NC(=O)c2c(Nc3ccccc3C)sc(C(=O)c3ccccc3)c2N)cc1`, 83%.
`COC(=O)c1ccc(CSc2nc3c([nH]c4ccccc43)c(=O)n2-c2cc(C)cc(C)c2)o1`: the survival is 0% (active).
`COc1ccc(Nc2nc(-c3ccccc3F)nc3ccccc23)cc1OC`: the survival was 71%.
For the molecule `CCOc1ccc(-c2cn3c(n2)sc2cc(C(=O)NCCCN(CC)CC)ccc23)cc1`, the survival is 2% (active).
For `CCOc1ccc(CC(=O)NCCc2sc3nc(-c4ccc(F)cc4)nn3c2C)cc1`, the survival was 71%.
Turning to `O=c1cccc2n1CC1CC(C2)N(c2nc(N3CCCCC3)nc(N3CCCCC3)n2)C1` (stereo not given), the survival is 104%.
In the case of `CC(C)(C)OC(=O)N1CCC(c2c(C(=O)N3CCN(c4ncccn4)CC3)cnn2-c2ccccc2)CC1`, the survival is 87%.
As to `Cc1ccc(C(=O)Nc2nc(-c3nnn(-c4cccc(C(F)(F)F)c4)c3C)ns2)cc1`, the survival is 75%.
In the case of `Cc1ccc(C)c(NC(=O)C(=O)NCCc2csc3nc(-c4ccccc4C)nn23)c1`, the survival is 129%.
In the case of `O=S(=O)(c1ccc2nc(Nc3cccc(F)c3)ccc2c1)N1CCCC1`, the survival was 75%.
`Cc1cc(N2CCCCC2)nc2ccc(NC(=O)c3cccc(Cl)c3)cc12`: the survival is -2% (active).
With `CCOc1ccccc1NC(=O)Cn1nnc(C(=O)NCc2ccc(F)cc2)c1N` the figure was 101%; with `CCN(CC)S(=O)(=O)c1ccc2c(c1)N(CC(=O)NCc1ccccc1)C(=O)C1CCCCN21` (stereo not given), 102%.
Consider `CCC(C)S(=O)(=O)c1oc(-c2ccc(F)cc2)nc1S(=O)(=O)c1ccc(F)cc1` (stereo not given), for which the survival was 49%.
For `COc1ccc(CCNC(=O)CCn2c(=O)c3ccccc3n(Cc3ccccc3)c2=O)cc1OC`, the survival was 97%.
With `O=C(Nc1ccc2c(c1)N(C1CCCC1)C(=O)c1ccccc1S2)c1ccccc1`, the survival is 75%.
Turning to `FC(F)(F)c1ccc2c(c1)ncc1c(-c3ccccc3)nn(-c3ccccc3)c12`, the survival was 125%.
With `COc1ccc(Cl)cc1NC(=O)Cn1c(=O)n(Cc2ccco2)c(=O)c2ccc(C(=O)NC3CCCC3)cc21` the figure was 87%.
For `CCOC(=O)c1ccc(NC(=O)CC2C(=O)N(c3ccc(F)cc3)C(=O)N2Cc2ccc(C)cc2)cc1` (stereo not given), the survival was 61%.
With `CCOc1cccc(CC(=O)N2CCc3c([nH]c4ccccc34)C2c2ccc(C)cc2)c1OCC` (stereo not given) the figure was 83%.
With `COc1ccc(CCNC(=O)Cn2c(-c3ccc(F)cc3)cc(C(C)=O)c2C)cc1OC` the figure was 54%; with `COc1ccc(CNc2nc(-c3ccccc3)nn2S(=O)(=O)c2ccccc2)cc1`, 4% (active); with `COc1ccc(CNC(=O)c2ccc3nc(CCc4ccccc4)oc3c2)cc1`, -2% (active).
As to `CCCNC(=O)c1ccc2c(c1)nc(C)n2-c1cccc(C)c1`, the survival is 82%.
Take `CCOc1ccc(CCNC(=O)c2cc3c(s2)-c2c(C)cccc2OC3)cc1`: the survival is 90%.
As to `Cc1ccc(NC(=O)Nc2nc3c(s2)CCCCCC3)cc1C`, the survival is 69%.
Regarding `COc1ccc(CCNC(=O)CSc2nc3ccccc3nc2Cc2ccc(C)cc2)cc1OC`, the survival is 52%.
As to `COC(=O)c1c(NC(=O)/C(C#N)=C/c2ccccc2)sc2c1C(C(=O)OC)CC2` (stereo not given), the survival was 82%.
For the molecule `COc1ccc(-c2nc(CSCC(=O)N3CCN(c4cccc(C)c4C)CC3)c(C)o2)cc1OC`, the survival was 22%.
Consider `Cn1c(Cc2cccs2)nnc1SCC(=O)N1CCCc2ccccc21`, for which the survival is 109%.
`Cc1cc(=O)c2c(o1)CC(C)(C)CC2=O`: the survival was 110%.
Take `CCC(C)NC(=O)Cn1c(=O)n(CC2CCC(C(=O)NC)CC2)c(=O)c2sccc21` (stereo not given): the survival was 70%.
For the molecule `CCn1c(=O)c2cc(C(=O)N(CC(C)C)CC(C)C)sc2c2ccccc21`, the survival was -1% (active).
Take `COc1cc2c(-c3ccccc3O)nc3c(c(C)nn3-c3ccccc3)c2cc1OC`: the survival is 63%.
Turning to `CCOc1ccccc1NC(=O)c1ccc(F)c(S(=O)(=O)N2CCN(c3ccc(F)cc3)CC2)c1`, the survival is 60%.
For `COc1cccc(NC(=O)CSc2cc(C)c3ccccc3n2)c1` the value was 73%; for `O=c1c2c([nH]n1-c1ccccc1)CCCC2`, 123%; for `CC(C(=O)N(C(C)C)C(C)C)N1CCN(C)CC1` (stereo not given), 93%.
As for `CCN1CCN(CCCNC(=O)c2ccc3c(c2)sc2nc(-c4ccc(C)cc4)cn23)CC1`, the survival is 29%.
Turning to `NC(=O)CSc1nnc(COc2ccccc2)n1C1CCCCC1`, the survival was 110%.
On to `CN(CCCNC(=O)Cn1ncc2c([nH]c3ccccc32)c1=O)Cc1ccccc1`, for which the survival was 73%.
Take `CCSc1nc2c(c(=O)[nH]c(=O)n2C)n1CC(O)COc1ccc(Cl)cc1` (stereo not given): the survival was 161%.
Turning to `CC(=O)Nc1ccc(NC(=O)C2CCN(c3c(NC(C)=O)c(C)nn3-c3ccccc3)CC2)cc1`, the survival was 63%.
With `Cc1ccc(-n2ncc3c(N(CCO)Cc4ccccc4)ncnc32)cc1`, the survival is 0% (active).
As to `O=S(=O)(c1ccccc1)c1nc(-c2cccs2)oc1N1CCCCC1`, the survival is 123%.
For the molecule `CCc1ccc(Cn2c(CNS(=O)(=O)c3ccc(C)c(C)c3)nc3cccnc32)cc1`, the survival was 71%.
On to `Cc1ccc(Cl)cc1N1CCN(CCNC(=O)Nc2ccccc2Cl)CC1`, for which the survival was 98%.
With `CCCCNC(=O)c1nn(-c2ccc(C)cc2)c(=O)c2c1c1ccccc1n2C`, the survival is 79%.
As to `O=C(c1ccccc1)n1nc(-c2ccc(Cl)cc2)nc1NCc1ccco1`, the survival is 25% (active).
As for `Cc1ccc(-n2nnc(-c3nc(-c4cccs4)no3)c2N)cc1C`, the survival is 100%.
Regarding `CC(C)Cn1c(-c2cccc(Br)c2)nc2ccccc21`, the survival was 27% (active).
With `Cc1c(C(=O)O)oc2c1-c1nn(Cc3ccc(Cl)cc3)cc1CC2` the figure was 77%.
For the molecule `COC(=O)c1ccc(NC(=O)CC2C(=O)N(c3ccccc3)C(=O)N2Cc2ccc(F)cc2)cc1` (stereo not given), the survival was 14% (active).
As to `O=S(=O)(Nc1cccc(-c2ccc(N3CCCCCC3)nn2)c1)c1ccccc1`, the survival was 1% (active).
With `CCCC(=O)NCC(c1ccc2c(c1)OCO2)N1CCN(c2ccccc2)CC1` (stereo not given) the figure was 92%; with `COc1ccc(NC(=O)c2ccco2)cc1NC(=O)C(C)C`, 90%; with `Cc1oc(-c2ccccc2)nc1Cn1c(=O)cc(-c2ccccc2)c2c(C)nn(C)c21`, 76%.
Take `CN(C(=O)C1=CC(c2ccc3c(c2)OCO3)=NS(=O)(=O)N1C)c1ccccc1`: the survival was 89%.
Regarding `O=C(CCc1ccccc1)NCc1nc2cccnc2n1Cc1ccc(F)cc1`, the survival was -6% (active).
Consider `Cc1ccc(C(=O)CC2(O)C(=O)N(CCc3ccccc3)c3ccc(Cl)cc32)cc1` (stereo not given), for which the survival was 3% (active).
As to `CCCCOc1ccc(CNC(=O)c2cc3n(n2)CCCN(Cc2ccc(C)cc2)C3=O)cc1`, the survival was 63%.
Turning to `Cc1ccc(C(=O)CSc2nc3cc(C(=O)NC4CCCC4)ccc3c(=O)n2CC2CCCO2)cc1` (stereo not given), the survival was 75%.
Regarding `O=C(c1cc(-c2cccc(Cl)c2)on1)N1CCN(c2ccccc2)CC1`, the survival was 4% (active).
Take `O=C(NC1CCCC1)C(c1ccc(O)cc1)N(C(=O)Cn1nnc(-c2cccs2)n1)C1CCCC1` (stereo not given): the survival was 100%.
Consider `CCOC(=O)c1ccccc1NC(=O)COc1ccccc1-c1nnc(-c2ccccc2)o1`, for which the survival was 22%.
Turning to `COc1nc(C)ccc1-c1noc(-c2ccccc2)n1`, the survival is 100%.
Turning to `O=C(CSc1nccn1Cc1ccc(F)cc1)Nc1nc2ccccc2s1`, the survival was 82%.
With `CCOc1ccc(C(=O)Nc2ccc(C(=O)OCc3cc(=O)n4c(C)csc4n3)cc2)cc1`, the survival was 85%.
As for `COCCCNC(=O)C1CCCN(C(=O)c2cnn(-c3ccc(F)cc3)c2-n2cccc2)C1` (stereo not given), the survival is 128%.
For `CCn1c(C(=O)NCc2ccc(OC)cc2)cc2sc(Cl)cc21`, the survival is 37%.
Take `COc1ccccc1CNC(=O)c1ccc2c(c1)N(Cc1cccc(Cl)c1)C(=O)c1ccccc1S2(=O)=O`: the survival was 10% (active).
